Screening results from PubChem.
MITF TRPM1 inh – MITF TRPM1 promoter inhibition in SK-MEL-5 cells; 0.83% of 330,000 active; AID 488899; SK-MEL-5 TRPM1 promoter luciferase, 24 h; inhibition, % at 12.5 µM;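 active = mean inhibition across replicates of 60% or more, whatever share of single replicates reaches that level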
KKLEB cytotox – counter-screen for CF NF-kB inhibitors: cytotoxicity; AID 602141; activity change (cytotoxicity), % at 5 µM; 0.36% of 360,000 active; KKLEB CF airway cells viability, ATPlite luminescence, overnight; active compounds read low; cells stimulated with P. aeruginosa culture filtrate;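 active = corrected activity change at or below -50% at 5 µM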
Peg3 prom inh – inhibitors of Peg3 promoter. inhibition, % at 20 µM. AID 588405. 1.7% of 360,000 active. HeLa PEG-Prom luciferase reporter, luminescence, overnight;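 active = inhibition of at least 50% at 20 µM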
ABHD5 PLIN5 PPI – blocks binding of human ABHD5 to perilipin-5; Q00G26+Q8WTS1; Split G. princeps luciferase complementation, luminescence, 4 h; inhibition, % at 4 µM; 0.78% of 360,000 active; AID 602281;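 active = inhibition above the mean inhibition across every tested compound plus 3 SD, cut at about 22% in these data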
Target sequence (Q00G26 whole entry, looked up): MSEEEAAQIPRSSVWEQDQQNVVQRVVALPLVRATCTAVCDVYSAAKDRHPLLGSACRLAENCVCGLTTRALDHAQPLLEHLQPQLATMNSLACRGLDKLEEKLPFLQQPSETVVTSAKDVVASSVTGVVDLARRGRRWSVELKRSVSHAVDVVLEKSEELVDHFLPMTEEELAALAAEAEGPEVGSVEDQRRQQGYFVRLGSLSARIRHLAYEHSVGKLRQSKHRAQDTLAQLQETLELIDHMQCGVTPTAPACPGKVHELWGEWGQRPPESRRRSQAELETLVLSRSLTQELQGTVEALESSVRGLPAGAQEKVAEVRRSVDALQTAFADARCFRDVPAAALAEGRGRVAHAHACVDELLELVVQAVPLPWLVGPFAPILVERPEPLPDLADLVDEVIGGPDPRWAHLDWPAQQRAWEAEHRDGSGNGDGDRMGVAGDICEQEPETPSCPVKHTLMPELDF
Target sequence (Q8WTS1 whole entry, looked up): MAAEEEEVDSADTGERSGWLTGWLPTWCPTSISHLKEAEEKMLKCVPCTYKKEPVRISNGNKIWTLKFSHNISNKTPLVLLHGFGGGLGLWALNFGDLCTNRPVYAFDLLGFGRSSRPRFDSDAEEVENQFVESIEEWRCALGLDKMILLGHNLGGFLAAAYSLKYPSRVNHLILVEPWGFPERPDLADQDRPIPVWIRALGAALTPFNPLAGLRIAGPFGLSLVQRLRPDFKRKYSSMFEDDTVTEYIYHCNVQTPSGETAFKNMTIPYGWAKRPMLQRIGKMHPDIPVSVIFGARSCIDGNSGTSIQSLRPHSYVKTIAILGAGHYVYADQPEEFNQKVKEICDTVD
CF NFkB inh – cystic fibrosis NF-kB activation inhibition. KKLEB NF-kB-GFP reporter, PAF-induced, GFP fluorescence overnight. AID 588850. inhibition, % at 5 µM. 0.86% of 360,000 active;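 active = at least 50% inhibition at 5 µM, scaled per plate between neutral and stimulator controls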;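 note: PAF is a Pseudomonas aeruginosa culture filtrate used as stimulus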
HIF-2a inh – HIF-2a inhibition; 786-0 RCC cells HIF-2a reporter, luciferase luminescence, overnight; inhibition, % at 18.8 µM; 0.72% of 360,000 active;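 active = inhibition of the luminescence signal of 40% or more relative to plate controls, in a single-dose primary screen at 18.75 µM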
A number is an active result; - = inactive; ? = inconclusive; . = no result shown. In the library only some 3.1% were active in any assay of this set; here they are far more common.

SMILES	MITF TRPM1 inh	KKLEB cytotox	Peg3 prom inh	ABHD5 PLIN5 PPI	CF NFkB inh	HIF-2a inh
O=C(NCC1CCCO1)c1nc(Cn2ccc([N+](=O)[O-])n2)no1 (centres undefined)	-	-	-	-	-	-
CCOc1ccc(CCn2c(-c3ccco3)nc3ccccc3c2=O)cc1OCC	-	-	54	-	-	-
O=C(Nc1nc(-c2cccs2)cs1)c1ccc([N+](=O)[O-])o1	86	-	-	-	76	-
COC(=O)C1(C)CCc2c(ccc3ccccc23)C1=O (centres undefined)	.	-	-	-	-	-
CCN(CC)c1ccc(/C=N/NC(=O)CNC(=O)/C=C/c2ccco2)cc1	-	-	-	-	-	-
O=C(Nc1cc(S(=O)(=O)N2CCCCC2)ccc1Cl)c1ccccc1NS(=O)(=O)c1ccc(F)cc1	-	-	53	-	66	-
COc1ccc(C(=O)Nc2ccc3[nH]c(-c4cccc(OC)c4)cc(=O)c3c2)cc1	-	-	-	-	50	-
CCc1cc2c(COC(=O)CCNS(=O)(=O)c3cccc(C(F)(F)F)c3)cc(=O)oc2cc1O	-	-	-	-	-	-
Cc1ccc(NC(=O)c2nc[nH]c2C(=O)NC2CCN(C(=O)OC(C)(C)C)CC2)cc1	-	-	-	-	-	-
CN(C)CCNC(=O)c1cccc(-c2cnc3c(NC=O)cc(-c4cccs4)cn23)c1	.	-	53	-	-	-
Cc1cc([N+](=O)[O-])ccc1NC(=O)CN1CCN(Cc2ccccc2)CC1	-	-	-	-	-	-
CCCC(=O)O[C@]1(C(=O)CO)CC[C@H]2[C@@H]3CCC4=CC(=O)CC[C@]4(C)[C@H]3[C@@H](O)C[C@@]21C	-	-	-	-	95	-
C#CC[N+](C)(C)CCCCCCCCCC	-	-	-	-	52.0	-
CNc1snc(C)c1C(=O)OC(C)C(=O)NCc1ccccc1 (centres undefined)	-	-	-	-	-	-
CN(C)Cc1ccc(-c2nc3cccc4c3n2CCNC4=O)cc1	-	-	58	-	-	-
Cc1ccccc1OCc1nc2ccccc2c(=O)n1/N=C/c1cn[nH]c1-c1ccccc1	-	-	-	-	-	-
C#CCOCCOCCOCCNc1nc(N2CCN(C(=O)CCCCCCCCCCNC(=O)Cn3cc(C[C@@H](C)O)nn3)CC2)nc(N2CCN(C(=O)CCCCCCCCCCNC(=O)[C@H](CO)n3cc(CCCSC)nn3)CC2)n1	-	-	-	-	-	-
CC(=O)OCC(=O)C1(O)CCC2C3CC(C)C4=CC(=O)C=CC4(C)C3(F)C(O)CC21C (centres undefined)	-	-	-	-	79.8	-
CC(C)(C)OC(=O)NCCCC[C@H](NC(=O)c1[nH]cnc1C(=O)Nc1ccccc1)C(=O)OC(C)(C)C	-	-	53	-	-	-
Cc1cc(NC(=O)/C=C/c2cccc(Cl)c2)n(-c2nc3ccccc3[nH]2)n1	-	-56.1	-	-	54.0	-
Cn1c(NCC(O)c2ccccc2)nc2c1c(=O)n(Cc1ccc(Cl)cc1)c(=O)n2C (centres undefined)	-	-	-	-	-	-
COCc1cc([C@@H]2C[C@H]3CN(c4ccccc4)C(=O)[C@]34CCCN24)ccc1OC	-	-	53.8	-	-	-
Cc1sc(NC(=O)c2ccco2)nc1-c1ccc2c(c1)CC(C)N2C(=O)C1CC1 (centres undefined)	-	-	55	-	-	-
CC(C)Oc1ccc(C(=O)Nc2nc3ccccc3[nH]2)cc1	79.7	-50.3	-	-	-	55.0
CCCCn1c(O)c2n(c1=O)Cc1ccccc1N=C2c1ccccc1	.	-	-	-	-	-
SMILES	MITF TRPM1 inh	KKLEB cytotox	Peg3 prom inh	ABHD5 PLIN5 PPI	CF NFkB inh	HIF-2a inh
CC(=O)N1c2ccc(S(=O)(=O)N3CCC(C(=O)Nc4cccc(Cl)c4)CC3)cc2CC1C (centres undefined)	-	-	-	-	-	-
Cc1ccc(N(C(=O)CNC(=O)c2ccco2)C(C(=O)NC2CCCC2)c2ccncc2)cc1C (centres undefined)	.	-	-	-	-	-
CCOC(=O)C1=CCC(c2cccc3ccccc23)N(S(=O)(=O)c2ccc(C)cc2)C1 (centres undefined)	.	-	-	-	-	-
CCCCCCn1c2c(c(=N)c3c1CCC3)CCC2	?	-	-	-	-	-
Cc1ccc(Cl)cc1NC(=S)N1CCC(c2ccccc2)C1 (centres undefined)	-	-	-	-	-	-
Cc1cc(-n2c(C)cc(C(=O)CSc3nnnn3-c3ccc(Cl)cc3)c2C)no1	-	-68	-	-	51	-
CC(=O)OCC(=O)C1(O)CCC2C3CC(C)C4=CC(=O)C=CC4(C)C3=CCC21C (centres undefined)	-	-	-	-	-	-
Cc1cc(O)ccc1N/C=C/c1onc(C)c1[N+](=O)[O-]	-	-52.0	-	-	-	-
OC[C@H]1O[C@@H](n2cnc3c(NCc4ccco4)ncnc32)[C@H](O)[C@@H]1O	66.2	-	-	-	-	-
O=c1cc(CO)[nH]nc1CO	.	-	-	-	-	-
CC(=O)Nc1ccc(NC2=Nc3ccccc3N3C2=Nc2c(c(C)nn2-c2ccccc2)C3c2ccccc2)cc1 (centres undefined)	78.6	-	89.9	-	-	-
COc1ccc(N2CCN(C(=O)C(NC(=O)c3c(F)cccc3F)C(C)C)CC2)cc1 (centres undefined)	-	-	-	-	-	-
Cc1ccc(-n2cc(CN3CCC(CO)(Cc4cccc(C(F)(F)F)c4)CC3)cn2)cc1	-	-	108	-	-	-
O=C(Nc1cccc(NC(=O)c2cccs2)c1)c1ccc([N+](=O)[O-])o1	98	-	55	-	-	-
CN(CC(=O)NCC1CCCO1)S(=O)(=O)c1ccc(Br)cc1 (centres undefined)	-	-	-	-	-	-
O=C(CCCN1C(=O)/C(=C/c2cccs2)SC1=S)Nc1cccnc1	-	-	-	-	-	-
FC(F)(F)C1=Nc2cccc3cccc(c23)N1	-	-	111	-	-	-
O=C(NC(=S)Nc1cc(-c2nc3ccccc3[nH]2)ccc1Cl)c1ccc2c(c1)OCO2	-	-	100.4	-	-	-
O=C(Nc1ccc(Cl)c(S(=O)(=O)N2CCOCC2)c1)c1cc2ccccc2oc1=O	-	-	94.8	-	-	-
CCN(CC)CCn1c(NS(=O)(=O)c2ccc(C)cc2)nc2ccccc21	.	-	-	-	-	-
CCN(CC)c1ccc(/C=N/NC(=O)c2cccc(S(=O)(=O)Nc3ccccc3OC)c2)c(O)c1	71.8	-	-	-	-	-
Cc1cccc(NC(=O)COc2ccc(-c3nn(C)c(=O)c4ccccc34)cc2)c1	-	-	-	-	-	-
